This is a sample that favours compounds with a hit; in the whole collection about 2.1% have one here.
ID4 SMM – binds human ID4 protein on microarray; small molecule microarray, Flag-ID4 binding, fluorescence F/B; calls only; 1.2% of 31,000 active; call rule not given here;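 also: a binder raises fluorescence above local background on the spot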
Target sequence (P47928 whole entry, looked up): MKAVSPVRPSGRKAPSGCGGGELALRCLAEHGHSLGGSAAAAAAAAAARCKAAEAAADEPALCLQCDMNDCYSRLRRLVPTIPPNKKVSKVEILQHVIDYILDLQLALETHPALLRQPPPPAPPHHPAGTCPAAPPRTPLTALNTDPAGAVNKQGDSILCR
p53 PUMA act – mutant p53 pathway reactivation. 1.5% of 28,000 active. AID 624151. activation, % at 9.98 µM. SW480 PUMA-promoter luciferase; in the data active = activation above about 52%
An asterisk follows results filed as active; i = inactive; / = no result given; + = active, no number.

SMILES	ID4 SMM	p53 PUMA act
COc1ccc(S(=O)(=O)Nc2ccc3c(c2)C(=O)N([C@H](C)CO)C[C@@H](C)[C@H](CN(C)S(=O)(=O)c2cn(C)cn2)O3)cc1	i	1
C[C@@H]1CN([C@@H](C)CO)C(=O)c2cc(/C=C/c3ccccc3)cnc2O[C@H]1CN(C)Cc1ccccc1	i	/
COc1ccc(NC(=O)Nc2cccc3c2O[C@H](CN(C)S(=O)(=O)c2ccc(Cl)cc2)[C@H](C)CN([C@@H](C)CO)C3=O)cc1	+	11
COc1ccc(NC(=O)Cn2c(-c3ccccc3)nc3sc4c(c3c2=O)CCCC4)cc1	i	22
COc1ccc(S(=O)(=O)N(C)C[C@@H]2Oc3c(NC(=O)c4cc(C)nn4C)cccc3C(=O)N([C@@H](C)CO)C[C@H]2C)cc1	i	-2
C[C@@H]1CCCCO[C@H](CN(C)C(=O)Nc2ccccc2)[C@H](C)CN([C@H](C)CO)C(=O)c2cc(NC(=O)CCC(F)(F)F)ccc2O1	i	3
O=C1C(=O)N(CCN2CCOCC2)C(c2ccc(Cl)cc2)C1C(=O)c1ccco1 (stereo unspecified)	i	3
CC(C)C#Cc1cnc2c(c1)C(=O)N([C@@H](C)CO)C[C@@H](C)[C@@H](CN(C)C(=O)CCN1CCCCC1)O2	i	/
C=CC1c2cc(O)c(OC)cc2CCN1Cc1sc2ccccc2c1Cl (stereo unspecified)	i	/
COc1ccc(NC(=O)C(C)Oc2ccccc2)c([N+](=O)[O-])c1 (stereo unspecified)	i	86*
COc1ccc(NC(=S)NC(=O)C(C)Oc2ccc(Cl)cc2Cl)c([N+](=O)[O-])c1 (stereo unspecified)	i	3
C[C@H]1CCCCO[C@@H](CN(C)Cc2ccc(C(=O)O)cc2)[C@@H](C)CN([C@@H](C)CO)C(=O)c2cc(NS(=O)(=O)c3ccccc3)ccc2O1	+	15
CCCN(C)C[C@@H]1Oc2ncc(-c3cccc(C(=O)N(C)C)c3)cc2C(=O)N([C@@H](C)CO)C[C@H]1C	+	5
COc1ccc(S(=O)(=O)N[C@@H]2C=C[C@@H](CC(=O)NCCc3ccccc3)O[C@@H]2CO)cc1	i	/
CC(C)C[C@@H]1NC(=O)[C@@H]2C[C@H](C(=O)NCCCCCCN(C)C)[C@H](c3ccc(O)cc3)N2C1=O	i	/
O=C(CSc1ncnc2sc3c(c12)CCCC3)Nc1cccc(F)c1	i	13

Compound activity from PubChem BioAssay.
